Experimental data from the supplement of paper PMC10127200.
Structures can show the parent of a compound that is named as a salt.

How the values were obtained:
Assay in all cases: Euclidean distance of Cell Painting phenotypic profile (signed KS, 77 features) to DMSO centroid (dimensionless distance); 5 or 10 uM (library dependent); higher = stronger phenotypic change vs DMSO (phenoactivity)
Details in all cases: 48 h
786-O = system: 786-O
Procedure, shortened: (§1)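 Phenoactivity is computed as Euclidean distance to the median vehicle profile. The profiles, drawn from 77 Harmony features scored as signed Kolmogorov-Smirnov statistics versus same-plate vehicle wells, were corrected for plate position, correlation-weighted and replicate-averaged at the top dose. Stained cells were imaged confocally at 20X (9 fields/well) after 48 h with library compounds at 10 or 5 uM, 0.1% DMSO final, in five cancer lines and a healthy fibroblast line.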

A549 = system: A549
Procedure, shortened: as §1

DU145 = system: DU145
Procedure, shortened: as §1

FB = system: FB
Procedure, shortened: as §1

HEPG2 = system: HEPG2
Procedure, shortened: as §1

OVCAR4 = system: OVCAR4
Procedure, shortened: as §1

O=C(O)CC(O)(CC(=O)O)C(=O)O [Citric acid]
Euclidean distance (786-O): 0.88 | Euclidean distance (A549): 0.725 | Euclidean distance (DU145): 1.02 | Euclidean distance (FB): 0.899 | Euclidean distance (HEPG2): 0.774 | Euclidean distance (OVCAR4): 0.991

C[C@H]1CO[C@@H]2Cn3cc(C(=O)NCc4ccc(F)cc4F)c(=O)c(O)c3C(=O)N12
Euclidean distance (786-O): 1.14 | Euclidean distance (A549): 1.26 | Euclidean distance (DU145): 0.669 | Euclidean distance (FB): 0.944 | Euclidean distance (HEPG2): 0.626 | Euclidean distance (OVCAR4): 0.809

CCc1cc(/C(C)=N/OCc2ccc(C3CCCCC3)c(C(F)(F)F)c2)ccc1CN1CC(C(=O)O)C1 [BAF312 (Siponimod)]
Euclidean distance (786-O): 1.61 | Euclidean distance (A549): 1.05 | Euclidean distance (DU145): 1.31 | Euclidean distance (FB): 0.66 | Euclidean distance (HEPG2): 0.538 | Euclidean distance (OVCAR4): 1.25

C[C@H]1C[C@@H]2[C@H]([C@@H](O)C[C@@]3(C)[C@H]2CC[C@]3(O)C(=O)CO)[C@@]2(C)C=CC(=O)C=C12 [Methylprednisolone]
Euclidean distance (786-O): 1.37 | Euclidean distance (A549): 1.96 | Euclidean distance (DU145): 1.76 | Euclidean distance (FB): 1.79 | Euclidean distance (HEPG2): 2.31 | Euclidean distance (OVCAR4): 2.07

CC(=O)OCC[N+](C)(C)C [Acetylcholine Chloride]
Euclidean distance (786-O): 1.02 | Euclidean distance (A549): 0.848 | Euclidean distance (DU145): 1.22 | Euclidean distance (FB): 1 | Euclidean distance (HEPG2): 0.549 | Euclidean distance (OVCAR4): 1.13

CCN(CC)C(=O)Nc1ccc(OCC(O)CNC(C)(C)C)c(C(C)=O)c1 (configuration not stated) [Celiprolol hydrochloride]
Euclidean distance (786-O): 0.816 | Euclidean distance (A549): 0.829 | Euclidean distance (DU145): 1.41 | Euclidean distance (FB): 1.17 | Euclidean distance (HEPG2): 0.422 | Euclidean distance (OVCAR4): 1.24

CN(C)c1ccc2c(c1)Sc1cc(N(C)C)ccc1N2 [TRx0237 (LMTX) mesylate]
Euclidean distance (786-O): 2.79 | Euclidean distance (A549): 3.35 | Euclidean distance (DU145): 2.69 | Euclidean distance (FB): 3.38 | Euclidean distance (HEPG2): 2.95 | Euclidean distance (OVCAR4): 2.88

CC[C@H]1OC(=O)[C@H](C)[C@@H](O[C@H]2C[C@@](C)(OC)[C@@H](O)[C@H](C)O2)[C@H](C)[C@@H](O[C@@H]2O[C@H](C)C[C@H](N(C)C)[C@H]2O)[C@](C)(O)C[C@@H](C)CN(C)[C@H](C)[C@@H](O)[C@]1(C)O [Azithromycin]
Euclidean distance (786-O): 0.885 | Euclidean distance (A549): 0.638 | Euclidean distance (DU145): 1.38 | Euclidean distance (FB): 1.53 | Euclidean distance (HEPG2): 2.1 | Euclidean distance (OVCAR4): 1.08

O=C(O)C(=O)O.[NH-][C@@H]1CCCC[C@H]1[NH-].[Pt+2] [Oxaliplatin]
Euclidean distance (786-O): 3.37 | Euclidean distance (A549): 3.26 | Euclidean distance (DU145): 1.5 | Euclidean distance (FB): 2.95 | Euclidean distance (HEPG2): 3.19 | Euclidean distance (OVCAR4): 3.47

O=C(O)CCCc1cc2cc(Cl)ccc2n1S(=O)(=O)c1ccc2ncsc2c1 [Lanifibranor(IVA-337)]
Euclidean distance (786-O): 0.7 | Euclidean distance (A549): 0.787 | Euclidean distance (DU145): 0.862 | Euclidean distance (FB): 0.874 | Euclidean distance (HEPG2): 0.544 | Euclidean distance (OVCAR4): 1.53

CC1CCc2cc(F)cc3c(=O)c(C(=O)O)cn1c23 (configuration not stated) [Flumequine]
Euclidean distance (786-O): 1.37 | Euclidean distance (A549): 0.57 | Euclidean distance (DU145): 1.32 | Euclidean distance (FB): 0.897 | Euclidean distance (HEPG2): 0.704 | Euclidean distance (OVCAR4): 1.44

O=C1OC(c2ccc(O)cc2)(c2ccc(O)cc2)c2ccccc21 [Phenolphthalein]
Euclidean distance (786-O): 1.6 | Euclidean distance (A549): 0.655 | Euclidean distance (DU145): 1.35 | Euclidean distance (FB): 0.979 | Euclidean distance (HEPG2): 0.6 | Euclidean distance (OVCAR4): 1.49
